# Source: PubChem BioAssay AID504462 (Sanford-Burnham Center for Chemical Genomics, 2011)
# About 1,700 (0.5%) of roughly 340,000 compounds were called active. The sample holds actives, similar compounds and a random draw of the others, so the mix is not that of the screen. Values without a mark were called inactive. Rule as the data show it: active = inhibition above about 40%; inactive = the rest.
# Target: Cysteine protease ATG4B (Homo sapiens) (UniProt Q9Y4P1)
# Test: ATG4B protease inhibitors, primary screen, biochemical, fluorescence, uHTS (AID 504462)
# Details: ATG4B cleavage of LC3-PLA2, NBD-HPC fluorescence, 1 h; at 8.33 µM; hits give high values
# Cysteine protease ATG4B (Homo sapiens), sequence (Q9Y4P1 whole entry, looked up): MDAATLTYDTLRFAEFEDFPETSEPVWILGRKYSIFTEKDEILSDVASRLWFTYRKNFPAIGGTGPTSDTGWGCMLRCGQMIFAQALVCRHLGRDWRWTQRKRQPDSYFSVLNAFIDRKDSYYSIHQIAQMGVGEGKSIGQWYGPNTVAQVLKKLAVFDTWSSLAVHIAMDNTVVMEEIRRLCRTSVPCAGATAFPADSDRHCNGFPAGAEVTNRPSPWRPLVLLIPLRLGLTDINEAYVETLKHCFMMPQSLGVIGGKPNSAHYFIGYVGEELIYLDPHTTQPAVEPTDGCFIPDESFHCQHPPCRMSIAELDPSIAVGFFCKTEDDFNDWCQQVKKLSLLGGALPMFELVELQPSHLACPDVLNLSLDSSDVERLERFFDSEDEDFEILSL
row,Compound,inhibition
1,C[C@H](CO)N1C[C@H](C)[C@@H](CN(C)S(=O)(=O)c2ccc(F)cc2)Oc2c(NC(=O)Nc3ccccc3)cccc2C1=O,-16.4%
2,Cc1cc(C(=O)N/N=C/c2ccc(O)c([N+](=O)[O-])c2)c(C)n1-c1ccc(F)cc1,23.4%
3,Nc1c(Cl)cc(-c2csc(N3CCCC3c3nc4cc(Cl)c(Cl)cc4n3CCOCCO)n2)cc1Cl (configuration not stated),-22.9%
4,CCC(C)(C)n1nnnc1C(c1cccs1)N1CCN(c2nc3ccccc3s2)CC1 (configuration not stated),1.17%
5,O=C(c1n[nH]c2c1CCC2)N1CCCC(Nc2cccc(F)c2)C1 (configuration not stated),5.08%
6,NC(=O)C1CCN(C(=O)c2ccc(F)c(S(=O)(=O)N3CCOCC3)c2)CC1,0.71%
7,O=C(CNC(=O)c1ccc(Br)o1)NCC1CCCO1 (configuration not stated),-6.66%
8,Fc1ccccc1CNC(=S)Nc1ccc(Cl)cc1,23.2%
9,COCCN1C=C2C(=O)C(C)(OC(=O)C3CCCC3)C(=O)C=C2C=C1c1ccsc1 (configuration not stated),2.63%
10,COc1ccc(/C=C2\CCc3ccccc3C2=O)c(OC)c1OC,41.9% (active)
11,Cc1cccc(C)c1-n1c(C)cc(/C=C2\C(=O)NN(c3ccccc3)C2=O)c1C,50.9% (active)
12,CCCC1=Nc2cc(C(=O)NCCN3CCCC3)ccc2Sc2ccccc21,3.01%
13,NC(=O)Cn1cc(/C=N\NS(=O)(=O)c2ccccc2)c2ccccc21,3.11%
14,COc1ccc(-n2nc3c(c2NC(=O)c2ccc(N4C(=O)CCC4=O)cc2)CSC3)cc1,1.88%
15,COc1cc2ccccc2cc1C(=O)Nc1ccccc1C,-2.98%
16,CCc1ccccc1NC(=O)/C(=C/c1ccccc1)c1ccccc1,59.5% (active)
17,O=C(c1cnn(-c2ccc(Cl)cc2)c1)c1ccccc1O,14.8%
18,CCN1CCN(C(C(=O)NC2CCCC2)c2cc3c(cc2[N+](=O)[O-])OCO3)CC1 (configuration not stated),-0.97%
19,CCOC(=O)c1c(-c2ccccc2)oc2ccc(OCC(=O)NN)cc12,-2.49%
20,Cc1ccccc1CCNC(=O)C1CCC(=O)N(Cc2ccc(Cl)cc2)C1 (configuration not stated),0.05%
21,O=C(CN1C(=O)C2C3C=CC(C3)C2C1=O)NCC1COc2ccccc2O1 (configuration not stated),0.03%
22,Cc1ccc(NC(=S)NCCc2ccc(Cl)cc2)c(C)c1,5.82%

row,Compound,inhibition
1,CCCCCCCC1(C)NC(=O)N(CC(=O)Nc2cc(C)on2)C1=O (configuration not stated),-10.1%
2,O=C(C1CCN(S(=O)(=O)Cc2ccccc2)CC1)N1CCCc2ccccc21,13.8%
3,CCCc1ccc(C(=O)[C@@H]2[C@@H](C(C)=O)N3c4ccc(F)cc4C=C[C@@H]3[C@@]23C(=O)Nc2ccccc23)cc1,7.49%
4,Cc1ccc2[nH]c(=O)c(CC=C(Cl)Cl)c(C)c2c1,-4.78%
5,Cc1onc(C(=O)NCc2ccc(F)cc2)c1[N+](=O)[O-],1.98%
6,O=C(Nc1ccc(F)c(Cl)c1)C1CCN(S(=O)(=O)c2cccnc2)CC1,-11.3%
7,CC(=O)c1cnc(-c2ccccc2)s1,-11.9%
8,O=C(CSc1nnnn1C1CCCC1)Nc1ccc2c(c1)OCCO2,-5.58%
9,CC(=O)Nc1ccc(C(=O)Nc2nc(-c3cc(C)n(Cc4ccccc4)c3C)cs2)cc1,43.1% (active)
10,Cc1ccc(CNC(=O)CSc2nnc3c(n2)[nH]c2ccc(F)cc23)cc1,-1.66%
11,Cc1cc(C)nc(-n2ncc3c2CC(c2ccc(C(C)C)cc2)CC3=O)n1 (configuration not stated),-17.4%
12,CN(Cc1ccc(F)cc1Cl)S(=O)(=O)c1cccs1,11%
13,Cc1nc2ccccc2c(-c2ccccc2)c1C(=O)c1ccccc1,80% (active)
14,O=C(CSc1nc2ccccc2[nH]1)N/N=C/C=C\c1ccccc1[N+](=O)[O-],7.51%
15,FC(F)(F)Oc1ccc(NC(=S)NCc2ccccc2)cc1,40.2% (active)
16,CCOC(=O)N/N=C/c1cn(Cc2ccccc2Cl)c2ccccc12,48% (active)
17,Cn1c2ccccc2c2c(C(=O)N3CCN(c4ccc(F)cc4)CC3)cn(C3CCCC3)c(=O)c21,-29.5%
18,O=C(O)C1=NN(c2c(F)c(F)cc(F)c2F)C(=O)CC1,-1.19%
19,COc1ccc(OC)c2c(N)c(C#N)c(C(F)(F)C(F)(F)F)nc12,3.2%
20,CC(C)CCn1c(=O)c2c(nc3n2CCCN3Cc2ccccc2)n(C)c1=O,3.87%
21,COc1ccc(/C=C2\SC(=O)N(CCC(=O)NC3CCS(=O)(=O)C3)C2=O)cc1 (configuration not stated),5.85%
22,O=C1c2ccccc2C(=O)N1Cc1cc(-c2ccccc2Cl)no1,56.3% (active)

row,Compound,inhibition
1,O=C(CC1C(=O)NCCN1CC(c1ccccc1)c1ccccc1)NCC1CCOCC1 (configuration not stated),5.98%
2,Cc1nc2ccccc2c(C(=O)O)c1-c1ccccn1,-2.51%
3,CC(C)(C)C1CCc2c(sc3nc(SCC(N)=O)nc(N)c23)C1 (configuration not stated),42.8% (active)
4,COc1ccc(NCCc2ccccn2)cc1,-5.58%
5,O=C(N/N=C\C1CC=CCC1)c1ccc(Br)o1 (configuration not stated),-3.72%
6,CCCCn1c(N)c(N(CC(C)C)C(=O)CSc2ccc([N+](=O)[O-])cc2)c(=O)[nH]c1=O,8.17%
7,O=C(NCC1COc2ccccc2O1)C1(c2ccccc2)CCCC1 (configuration not stated),4.25%
8,Cn1c(=O)cc(SCC(=O)N2CCCC2)c2cc(Cl)ccc21,-13.1%
9,N#Cc1c(NC(=O)C2CC(Cl)=CCC2C(=O)O)sc2c1CCCCC2 (configuration not stated),-4.77%
10,NC(=O)c1sc2nc3c(c(-c4ccccc4)c2c1N)CCC3,42.3% (active)
11,C=CCC1(CC=C)CCCN1C(=O)c1cc(COc2ccc(-n3cncn3)cc2)on1,7.84%
12,N#CCC(=O)N/N=C/c1cn(Cc2ccc3ccccc3c2)c2ccccc12,-9.5%
13,Clc1ccccc1CSc1nnc(-c2ccco2)c(-c2ccco2)n1,54.2% (active)
14,CC(C)(C)c1ccc(OC2=CS(=O)(=O)c3ccccc32)cc1,46.1% (active)
15,COc1ccc(/C=C2/SC(=O)N(CCCCCC(=O)Nc3ccccc3C(=O)O)C2=S)cc1,55.6% (active)
16,Cc1c(Cl)c([N+](=O)[O-])nn1Cc1ccc(C(=O)N/N=C\c2cc(Cl)ccc2O)o1,64.3% (active)
17,O=C(NCCS(=O)(=O)c1ccc(Br)cc1)c1ccccc1Cl,4.71%
18,Cc1cccc(C2c3[nH]c4ccccc4c3CCN2C(=O)c2cc(-c3cccn3C)n[nH]2)n1 (configuration not stated),62.3% (active)
19,CN1C(C)(C)CC(NC(=O)CCC(=O)NC2CC(C)(C)N(C)C(C)(C)C2)CC1(C)C,-1.23%
20,CCc1c(O)cc2n(c1=O)-c1ccccc1C2(C)C,-8.25%
21,Cc1c(NC(=O)CCCOc2ccccc2)cccc1[N+](=O)[O-],-6.83%
22,COc1cccc(NC(=O)C/C(C)=N/NC(=O)C2CCCCC2)c1,1.29%

row,Compound,inhibition
1,CC(C)(CNC(=O)c1cc(=O)[nH]c2ccccc12)N1CCOCC1,-6.8%
2,NS(=O)(=O)c1ccc(NC(=S)Nc2ccc(Br)c(Cl)c2)cc1,1.95%
3,CC(=O)NC1(c2cccc(F)c2)CCN(CC(=O)NC(C)C)CC1,-3.58%
4,Cc1cc(C)nc(SCc2ccccc2C#N)n1,4.39%
5,O=C(Nc1cccc(F)c1)NC1CCCc2ccccc21 (configuration not stated),72.2% (active)
6,Cc1ccc(-n2c(SCC(=O)N/N=C/C=C/c3ccccc3[N+](=O)[O-])nc3ccccc3c2=O)cc1,54.4% (active)
7,Cc1c(Cl)cccc1NC(=O)Nc1ccc(C(=O)N2CCCC2)cc1,40.6% (active)
8,O=C(COC(=O)/C(=C/c1cccs1)c1cccs1)NCc1ccccc1Cl,56% (active)
9,COc1ccc(S(=O)(=O)Nc2cc(C)on2)cc1NC(C)=O,-6.89%
10,Cc1ccc(OCCOc2cccc(/C=N/NC(N)=O)c2)cc1,-2.28%
11,CCN=C1SC(CC(=O)Nc2ccc(C)cc2)C(=O)N1CC (configuration not stated),-0.27%
12,O=C(O)C1C2C=CC(C2)C1C(=O)NCc1ccccc1 (configuration not stated),1.32%
13,CN1C(=O)[C@H]2[C@@H](C3CC3)N3C(=O)CN(Cc4ccccc4)C(=O)[C@@]3(C)[C@H]2C1=O,0.76%
14,CO/N=C/c1ccc(N2CCN(C(=O)c3cccc(Cl)c3)CC2)c([N+](=O)[O-])c1,-0.58%
15,O=C1c2ccccc2C(=O)N1CCC(c1ccccc1)c1ccco1 (configuration not stated),15.9%
16,N#Cc1ccc(Oc2cc(C(F)(F)F)nc(-c3ccccn3)n2)cc1,-10.2%
17,Cc1ccc(C2=Nc3c(ccc4ccccc34)C(c3ccncc3)=NN2)cc1,60.3% (active)
18,O=C(CNC(=O)c1ccccc1)NCC(=O)OCc1ccc(Cl)cc1,-3.69%
19,CC12c3ccccc3C(c3ccccc31)C1C(=O)N(Cc3cccnc3)C(=O)C12 (configuration not stated),-4.51%
20,O=S(=O)(Oc1ccccc1C(=S)N1CCOCC1)c1ccc(Cl)cc1,2.25%
21,CCOn1c(SC(C)C)nc2ccccc2c1=O,7.51%
